# Source: PubChem (National Center for Advancing Translational Sciences (NCATS))
# Rows were chosen to be rich in hits. Some 2.6% of all compounds tested hit in one or more screens of this group.
# Cruzain Triton = qHTS Assay for Promiscuous and Specific Inhibitors of Cruzain (with detergent). Cruzipain (Trypanosoma cruzi), P25779. purified cruzain, Z-FR-AMC fluorescence, 0.01% Triton. Potency, µM, for inactives: max response, negative = inhibition, usual class: inhibitors. hit rate 0.43% among 200,000. AID 1478, 2009;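 also: plate controls were neutral wells for no effect and buffer without enzyme for full effect; nearly all actives have a fitted effect of over 40% in size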
# Target sequence (P25779 123-467 limits assumed): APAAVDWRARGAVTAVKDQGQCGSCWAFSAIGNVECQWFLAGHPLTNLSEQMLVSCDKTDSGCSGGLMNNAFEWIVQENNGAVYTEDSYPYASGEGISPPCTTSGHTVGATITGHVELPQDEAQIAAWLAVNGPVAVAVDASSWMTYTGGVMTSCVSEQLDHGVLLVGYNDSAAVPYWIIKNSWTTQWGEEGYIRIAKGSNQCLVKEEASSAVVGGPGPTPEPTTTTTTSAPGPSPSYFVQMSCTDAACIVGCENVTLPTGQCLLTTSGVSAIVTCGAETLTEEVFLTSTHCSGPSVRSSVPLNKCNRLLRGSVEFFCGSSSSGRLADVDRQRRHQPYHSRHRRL
#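 Read-out: AMC fluorescence (360 nm excitation, 450 nm emission), four reads over 2 min, first-to-third difference used. Conditions: cruzain 1.5 nM, Z-FR-AMC 2 uM, pH 5.5 acetate, 5 mM DTT, 0.01% Triton X-100.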
# Cruzain inh noDet = qHTS Assay for Promiscuous and Specific Inhibitors of Cruzain (without detergent); Cruzipain (Trypanosoma cruzi), P25779; purified cruzain, Z-FR-AMC fluorescence, no detergent; Potency, µM, inactives show max response, negative = inhibition, hits mostly inhibitors; hit rate 2.3% among 200,000; AID 1476, 2009;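 also: plate controls were enzyme without inhibitor for no effect and buffer without enzyme for full effect; nearly all actives have a fitted effect of over 40% in size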
#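 Purified cruzain at 1.5 nM, pre-incubated 15 min with compound at room temperature in 100 mM sodium acetate pH 5.5, 5 mM DTT, 0.00005% Triton X-100. Reaction started with 2 uM Z-FR-AMC; AMC fluorescence increase over 60 s gives rate.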
# * = called active by the depositor; ? = inconclusive. Calls follow the shape of the dose curve; as a rule, active = well fitted curve in the direction sought with a large enough effect; inconclusive = small, poorly fitted or top-dose-only effect, or another doubt; inactive = no such curve, though single readings can be large; an effect the other way counts as inactive or inconclusive. Potency is read from the fitted curve at half-maximal effect.
SMILES,Cruzain Triton,Cruzain inh noDet
O=C(Nc1cccc2cccnc12)c1cccc2ccccc12,2.2%,-6.6%
NC(=S)N=Nc1c(O)[nH]c2ccc(F)cc12,14.1µM*,5.01µM*
Cc1cccc(C(=O)NCc2nc3ccccc3n2Cc2ccccc2Cl)c1,-14.9%,16.1%
Cc1ccc(-c2nnc(SCC(=O)NC3CCCC3)nc2-c2ccc(C)cc2)cc1,?,12.6µM*
CCOc1cc(CN2CCSCC2)ccc1O,4.5%,-0.9%
COc1ccc(NCc2nnc(SCC(=O)Nc3nc(-c4ccccc4)cs3)n2-c2ccccc2)cc1,-1.1%,25.1µM*
COc1cccc(CN2c3ccccc3-c3nc(SCC(=O)Nc4cccc(C)c4)ncc3S2(=O)=O)c1,-4.4%,?
Cc1cccc(OCC(=O)Nc2cccc(-c3nnc(-c4ccccc4)o3)c2)c1C,0.4%,25.1µM*
Cc1ccccc1NC(=O)CSc1nc2cc3c(cc2cc1C)CCC3,-5.3%,7.0%
Cc1c(C(=O)NCc2ccc3c(c2)OCO3)oc2ccc(S(=O)(=O)N3CCCC3)cc12,-0.9%,15.8µM*
O=C(NCc1nc2ccccc2[nH]1)c1ccco1,-1.2%,-7.1%
CCN1CCN(c2ccc(NC(=O)Cc3ccccc3)cc2)CC1,3.6%,4.4%
O=C(Nc1ccccc1N1CCN(c2ccccc2)CC1)C12CC3CC(CC(C3)C1)C2,4.8%,25.1µM*
N/C(=C/C(=O)c1ccccc1O)C(F)(F)F,-6.6%,15.0%
CCCCOc1ccc(NC(=S)Nc2cc(C)nc(SCCCC)n2)cc1,0.2%,25.1µM*
COc1ccc2c(c1)CCc1c(C(=O)Nc3cc(C)n(Cc4ccc(Cl)cc4)n3)noc1-2,-3.3%,12.6µM*
Cc1cc(C(=O)NCc2ccc(S(N)(=O)=O)cc2)ccc1[N+](=O)[O-],-3.8%,-8.9%
CCOC(=O)c1c(NC(=O)C2CCCN(S(=O)(=O)c3ccccc3)C2)sc2c1CCCC2 (stereo not given),-2.9%,?
Nc1ccc2ncccc2c1,1.7%,-6.5%
CCOc1ccc(-c2ncncc2-c2ccc(OC)cc2)c(O)c1,-6.9%,-13.0%
Cc1ccc(Cl)cc1NC(=O)Cn1c(=O)n(Cc2ccc(C(=O)NCc3ccc4c(c3)OCO4)cc2)c(=O)c2ccccc21,-2.2%,-21.8%
O=[N+]([O-])c1cccc2ccc(/C=C/c3ccc(Cl)cc3)nc12,-4.7%,10µM*
Clc1ccc(-c2nnc(-c3ccc(Br)cc3)c(N3CCSCC3)n2)cc1,1.4%,20µM*
Cc1ccc(Cn2cc(S(=O)(=O)c3ccc(Cl)cc3)c(=O)c3cc(F)ccc32)cc1,0.4%,?
CCn1c(C)c(C2=CCN(S(=O)(=O)c3ccc(C)cc3)CC2)c2ccccc21,-4.3%,?
SMILES,Cruzain Triton,Cruzain inh noDet
Cc1ccc(NC(=O)N(Cc2ccc3c(c2)OCO3)Cc2cc3cc4c(cc3[nH]c2=O)OCCO4)cc1,2.2%,31.6µM*
COc1ccc(C(C)=O)cc1COC(=O)c1cc(C)oc1C,?,-15.5%
COc1cccc(-c2nnc(Nc3nc4c(F)cccc4s3)o2)c1,-1.1%,?
O=C(Nc1cccc(CCc2ccccn2)c1)c1cc(F)c(F)cc1Cl,-1.0%,-7.8%
Cc1ccc(Cl)cc1N1CCN(S(=O)(=O)c2c(C)[nH]c(=O)[nH]c2=O)CC1,0.2%,?
COc1cc(/C=C(\C#N)c2nc3ccc(C)cc3[nH]2)ccc1OC(C)C,-0.6%,3.7%
COc1c(Br)cc(Br)cc1/C=N/n1c(C)nnc1C,0.8%,?
Cc1ccccc1NC(=O)c1ccc2c(c1)c(C)c(C)n2Cc1ccccc1,0.2%,-20.4%
COc1ccc(C(=O)Nn2c(SCc3ccc([N+](=O)[O-])cc3)nc3ccccc3c2=O)cc1,5.5%,31.6µM*
O=C(Nc1nc2c(s1)CCCC2)c1cccc(S(=O)(=O)N2CCCc3ccccc32)c1,-5.7%,25.1µM*
COc1ccc(S(=O)(=O)NCC(c2ccco2)N2CCN(c3ccccc3F)CC2)cc1C (stereo not given),-5.7%,6.1%
Cc1c(Cc2ccc3c(c2)OCO3)sc(NC(=O)c2ccc3ccccc3c2)c1C(N)=O,-1.5%,10µM*
Nc1nc2n(n1)C(c1ccco1)CC(c1ccccc1)N2 (stereo not given),0.7%,-20.9%
Cc1ccc(C2Nc3cccc4cccc(c34)N2)s1,-8.4%,20µM*
COc1cc2c(cc1NC(=S)Nc1cccc(C(F)(F)F)c1)oc1ccccc12,-7.5%,15.8µM*
COC(=O)c1c(NC(=O)CN2C(=O)NC3(CCC(C(C)(C)C)CC3)C2=O)sc2c1CCCCC2 (stereo not given),0.6%,15.8µM*
CCN1C(=O)C2(C(C#N)=C(N)Oc3n[nH]c(COC)c32)c2ccccc21 (stereo not given),0.8%,5.2%
COc1ccc(Oc2ncc3nc(C)c(=O)n(C)c3n2)cc1,-2.0%,-7.7%
COC(=O)c1cc2sc(Cl)cc2n1CC(=O)Nc1cccc(SC)c1,-15.8%,25.1µM*
Cc1cccc(-c2cc3nc4c(c(NCc5ccco5)n3n2)CCCC4)c1,-10.4%,-27.6%
COc1cccc(NC(=O)Nc2nnc(-c3ccccc3SCc3ccccc3)s2)c1,5.2%,3.16µM*
CC(=O)NC(Cc1c[nH]c2ccccc12)C(=O)NCc1ccc2c(c1)OCO2 (stereo not given),3.6%,-13.3%
Cc1cc(C)cc(N(CCC(=O)O)S(=O)(=O)c2ccc3ccccc3c2)c1,-4.6%,?
COc1ccc(-c2nn(-c3ccccc3)cc2/C=N/NS(=O)(=O)c2ccccc2)cc1,-1.0%,?
CCCc1ccc(-c2cc(C(=O)NCCc3ccc(S(N)(=O)=O)cc3)c3ccccc3n2)cc1,-15.7%,2.7%
SMILES,Cruzain Triton,Cruzain inh noDet
Cc1nnc2n1N=CC=C(c1ccccc1)S2,-2.8%,3.1%
CCn1c(C(=O)NCc2cc(Br)ccc2OC)cc2oc3ccccc3c21,-5.4%,31.6µM*
Cc1cc(C)nc(SCc2nnc(SCC(=O)Nc3nc(-c4ccccc4)cs3)n2-c2ccccc2)n1,5.1%,?
O=C(Nc1ccc(O)c(-c2nc3ccccc3o2)c1)C1(c2ccc(Br)cc2)CCCC1,0.3%,5.01µM*
CC/C(=N/Nc1ccccc1Cl)c1cnnc(-c2ccccc2)n1,-5.1%,-16.2%
O=C(CNc1ccccc1)N/N=C/c1ccc([N+](=O)[O-])cc1,-3.5%,-1.0%
Cc1ccccc1Cn1ccc(-c2ccc(Cl)cc2)c(C#N)c1=O,-8.0%,25.1µM*
Cc1cc(N(CCCl)CCCl)ccc1/C=N/NC(=O)c1ccco1,-9.1%,-8.6%
COc1ccc(Cl)cc1NC(=O)CCCn1c(C)c2cnn(-c3ccccc3)c(=O)c2c1C,-6.0%,?
Cc1cc(NS(=O)(=O)c2ccc(Nc3nc(-c4sc(NC(=O)c5ccccc5)nc4C)cs3)cc2)no1,-11.4%,6.31µM*
COc1ccc(CCNC(=O)CN(C)S(=O)(=O)c2cccs2)cc1OC,-1.5%,-3.3%
O=C(Nc1nc(-c2ccccc2)c(-c2ccccc2)s1)c1ccc(S(=O)(=O)N2CCCCC2)cc1,0.7%,3.98µM*
COc1ccc(C2c3c(-c4ccccc4O)n[nH]c3C(=O)N2CCc2ccc(OC)c(OC)c2)cc1 (stereo not given),-5.0%,5.9%
COc1ccc(-c2cccc(-c3cc(=O)oc4ccc(C(C)(C)C)cc34)c2)cc1,-0.3%,35.5µM*
